The campaign covered roughly 16,000 compounds. About 5,100 (32%) were called active. Another 25% or so got no clear call; they are omitted. The list shows a part of the results. A number with no mark means an inactive call. The call rests on the fitted dose curve; in most records, active means well fitted curve in the direction sought with a large enough effect; inconclusive means small, poorly fitted or top-dose-only effect, or effect the other way; inactive means no such curve, though single readings can be large or run the other way.
On the % scale 0 is the no-effect control and ±100 the full control effect.

This test deals with Cytochrome P450 3A4 (Homo sapiens) (UniProt P08684). Put plainly: Cytochrome panel assay with activity outcomes. Conditions: recombinant CYP, pro-luciferin dealkylation, luminescence, p450-cyp3a4; series mostly up to 57.1 µM.
Chain of Cytochrome P450 3A4 (Homo sapiens) (P08684 whole entry, looked up): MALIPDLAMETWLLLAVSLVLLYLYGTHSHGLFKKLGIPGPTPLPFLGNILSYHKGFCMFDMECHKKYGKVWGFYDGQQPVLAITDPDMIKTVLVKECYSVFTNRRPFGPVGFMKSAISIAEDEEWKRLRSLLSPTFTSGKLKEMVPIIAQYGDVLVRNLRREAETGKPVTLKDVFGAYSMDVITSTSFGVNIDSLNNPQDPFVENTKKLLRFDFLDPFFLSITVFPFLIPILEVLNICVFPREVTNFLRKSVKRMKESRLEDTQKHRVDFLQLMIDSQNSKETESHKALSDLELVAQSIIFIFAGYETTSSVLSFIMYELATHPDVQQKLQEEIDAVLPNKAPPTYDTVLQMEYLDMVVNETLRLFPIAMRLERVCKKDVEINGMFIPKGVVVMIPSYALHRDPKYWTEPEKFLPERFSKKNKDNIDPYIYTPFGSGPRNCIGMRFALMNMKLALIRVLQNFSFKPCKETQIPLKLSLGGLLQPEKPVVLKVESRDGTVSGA
For the compound `CCN(c1ccccc1)S(=O)(=O)c1ccc(NC(=S)NC(=O)c2ccc(Br)o2)cc1`, the AC50 result was “inactive”. Same read-out and setting: the same measure for `O=S(=O)(c1ccccc1)N1CCC[C@@]2(CCN(c3ccncc3)C2)C1`: 3.98 µM (active). Same read-out and setting: the same measure for `O=C(N/N=C/c1ccc(Cl)cc1Cl)Nc1ccccc1`: “inactive”; for `CCN(CCCc1ccccc1)CCCc1ccccc1`: “inactive”. On the same count and under the same terms, the same measure for `COc1ccc(C)cc1NC(=O)c1cc2cc3ccc(C)cc3nc2o1`: “inactive”. For the compound `CC(C)C(=O)Cc1ccc2ccccc2n1`, the activity, negative = inhibition was -6.02% [at 11.4 µM]. On the same count and under the same terms, the same measure for `NC(N)=NC[C@@H]1CCCCCCN1`: -2.73% [at 11.4 µM]. For `Oc1ccc(Cl)cc1C=Nc1cnc2ccccc2c1`, the activity, negative = inhibition was -12.5% [at 11.4 µM]. As for `CC(=O)c1cccc(NS(=O)(=O)c2ccc(N/C=C\C(=O)c3ccc(F)cc3)cc2)c1`, the half-maximal activity concentration (AC50) was 0.708 µM (active).

With `COCC(=O)N1CCC2(CCCN(Cc3ccccc3OC)C2)CC1`, the AC50 result was “inactive”. With `CC(C)C(NC(=O)C1CCCCC1)C(=O)NC1CCN(Cc2ccccc2)CC1` (stereo not drawn), the AC50 result was “inactive”.

Consider `COCCCNCC(=O)c1c(N)n(Cc2ccccc2)c(=O)n(C)c1=O`, for which the activity, negative = inhibition was -9.63% [at 2.29 µM]. With `COc1ccc(CNc2ncncc2-c2ccccc2C)c(OC)c1`, the AC50 is 0.398 µM (active). On to `Cc1ccc(N(CC(N)=O)C2SC(=O)N(Cc3cccc(C(=O)O)c3)C2=O)cc1` (stereo not drawn), for which the AC50 entry was “inactive”. The same measure, in the same setting: the figure for `Cc1ccc(C(=O)N/C(=C\c2ccc([N+](=O)[O-])cc2)C(=O)NCCc2ccccc2)cc1` is 0.282 µM (active). On to `CS(=O)(=O)N1CCC2(CC1)CN(c1ccncc1)C2`, for which the AC50 result is “inactive”.

As to `CN1CCN(c2ncc3nc(-c4ccc(Cl)cc4)c(=O)n(CCC#N)c3n2)CC1`, the AC50 entry is “inactive”. As to `Clc1ccc2oc(-c3cccnc3)nc2c1`, the AC50 entry is “inactive”. `CC1(C)CC(=O)C2=C(C1)Oc1nc3ccccc3cc1C2C(C#N)C#N` (stereo not drawn): the AC50 is 14.1 µM (active). With `CCOC(=O)C1CCCN(C(=O)CCCOc2cc(=O)n(C)c3ccccc23)C1` (stereo not drawn), the concentration at half-maximal activity (AC50) is 3.98 µM (active). Still for that read-out and setting: the figure for `C=CC[C@@H]1C=C[C@H](O/N=C(\C)CCN2CCCc3nc(C)c(C)cc32)[C@H](CO)O1` is 2.51 µM (active). For `CS[C@@H](CC(=O)O)C(=O)O`, the activity, negative = inhibition was -17% [at 11.4 µM]. Regarding `CCNC(=O)c1c(NC(C)=O)sc2c1CCCC2`, the AC50 entry was “inactive”. Same read-out and setting: the figure for `c1cncc(CNc2nc(-c3ccoc3)nc3ccccc23)c1` is 7.94 µM (active).

`O=C(O)c1c(-c2c3ccc(=O)cc-3oc3cc(O)ccc23)cc2ccccc2c1-c1ccccc1`: the activity, negative = inhibition is -8.67% [at 11.4 µM]. For `C[C@H]1COC(=O)[C@H]2CCCN2C(=O)[C@@H](C)COC(=O)[C@H](Cc2ccccc2)NC1=O`, the activity, negative = inhibition is -25.7% [at 11.4 µM]. With `CC(C)(C)c1ccc(C(=O)c2c[nH]c(C(=O)NCCCn3ccnc3)c2)cc1`, the concentration at half-maximal activity (AC50) is 0.282 µM (active). In the case of `CC1=N/C(=C\c2ccc([N+](=O)[O-])cc2)C(=O)N1c1ccc(Br)c(C)c1`, the half-maximal activity concentration (AC50) was 2.82 µM (active). The same measure, in the same setting: the figure for `COc1ccccc1-c1nccc(NCc2cccc(C)c2)n1` is 6.31 µM (active).

On to `COc1ccccc1-c1cncnc1N(C)Cc1ccco1`, for which the half-maximal activity concentration (AC50) was 1.26 µM (active). Turning to `O=C(CSc1ccc(Cl)cc1)Nc1cccc(-c2nc3ncccc3o2)c1`, the half-maximal activity concentration (AC50) was 12.6 µM (active). On to `CC(=O)Nc1ccc(S(=O)(=O)NC(CC(=O)NCCC2=CCCCC2)C(C)C)cc1` (stereo not drawn), for which the concentration at half-maximal activity (AC50) is 15.8 µM (active).

As to `C[C@@H]1O[C@@H](n2cc(F)c(=O)[nH]c2=O)[C@H](O)[C@@H]1O`, the AC50 result was “inactive”. For `Nc1nc(Cl)nc2c1ncn2[C@@H]1O[C@@H](COP(=O)(O)OP(=O)(O)OP(=O)(O)O)[C@@H](O)[C@H]1O`, the AC50 entry was “inactive”.

Regarding `N[C@@H](CSCc1ccc(I)cc1)C(=O)O`, the activity, negative = inhibition was -8.11% [at 11.4 µM]. The same measure, in the same setting: the figure for `CC(C)CN=C(N)N=C(N)N` is -1.21% [at 11.4 µM].

Take `C=CCNC(=O)/C(=C\C=C\c1ccccc1)NC(=O)c1ccc(OCCCC)cc1`: the AC50 was 8.91 µM (active). Regarding `CN1CCN(c2nc(-c3ccccc3)cc(C(F)(F)F)n2)CC1`, the AC50 result was “inactive”. The same measure, in the same setting: the same measure for `O=c1c(-c2cc(F)cc(F)c2)nc2cnc(N3CCOCC3)nc2n1C[C@H]1CCCO1`: “inactive”; for `O=C(c1cnccn1)N1CCC[C@@]2(CCN(c3ccccn3)C2)C1`: 10 µM (active).

As to `COC(=O)[C@@]1(Cc2ccc(F)cc2)[C@H]2c3cc(C(=O)N(C)C)n(Cc4c(CO)[nH]cc(C)c4=O)c3C[C@H]2CN1C(=O)c1ccccc1`, the AC50 is 1.58 µM (active).

Take `CCOc1ccc(N2CC(C(=O)NCc3cccc(C)c3)CC2=O)cc1` (stereo not drawn): the half-maximal activity concentration (AC50) is 7.94 µM (active). `Cc1ccc(/C(O)=C2/C(=O)C(=O)N(CCCn3ccnc3)C2c2ccccn2)cc1` (stereo not drawn): the AC50 result was “inactive”. With `COc1nc(Cl)nc(Cl)c1Cl` (tested in a mixture with another compound), the activity, negative = inhibition was 3.03% [at 11.4 µM].

For `N=C(N)SCCc1cnc[nH]1`, the AC50 was 15.8 µM (active). As to `NC(N)=NC(N)=Nc1ccc(S(=O)(=O)O)cc1`, the activity, negative = inhibition is -0.586% [at 11.4 µM].

Turning to `CCn1c(SCC(=O)N/N=C/C=C\c2ccccc2[N+](=O)[O-])nnc1-c1ccccc1`, the AC50 was 12.6 µM (active). With `CCOC(=O)c1ccccc1Oc1c(F)c(F)nc(NCCO)c1F`, the AC50 result was “inactive”. As for `COc1cc(OC)cc(C(=O)Nc2ccccc2C(=O)N2CCCC2)c1`, the activity, negative = inhibition is -8.41% [at 2.29 µM]. For `C[N+]1(C)CCC(OC(=O)C(c2ccccc2)c2ccccc2)CC1`, the AC50 result is “inactive”. Still for that read-out and setting: the figure for `COc1ccccc1CNC(=O)C1CCN(S(=O)(=O)N2CC(C)CC(C)C2)CC1` (stereo not drawn) is 11.2 µM (active); for `COc1ccc(O[C@H]2C=C[C@@H](c3ccccc3)O[C@H]2COC(=O)CC/C(C)=N\O[C@@H](C)CN2CCCc3nc(C)c(C)cc32)cc1` it is 3.16 µM (active); for `O=C(c1ccncc1)N1CCC[C@@]2(CCN(c3ccccc3)C2)C1` it is 3.16 µM (active). On the same count and under the same terms, the same measure for `CN(Cc1ccco1)c1ncncc1-c1ccc2c(c1)OCO2`: 1.26 µM (active).

Turning to `CS(=O)(=O)Nc1cccc(-c2nc(Nc3ccncc3)c3ccccc3n2)c1`, the half-maximal activity concentration (AC50) is 3.98 µM (active). On to `O=S(=O)(c1ccccc1)N1N=C(c2cccs2)CC1c1ccc(Br)cc1` (stereo not drawn), for which the half-maximal activity concentration (AC50) is 2 µM (active). The same measure, in the same setting: the entry for `COc1ccc(C(=O)N2CCC3(CCN(C(=O)Nc4cccc(F)c4)CC3)CC2)cc1` is “inactive”.

`Cc1cnc(CNc2ncncc2-c2cccc(NS(C)(=O)=O)c2)cn1`: the concentration at half-maximal activity (AC50) was 3.16 µM (active). Turning to `c1cncc(-c2nnc3n2C2(CCCCC2)Cc2ccccc2-3)c1`, the concentration at half-maximal activity (AC50) was 1 µM (active). On to `Cc1cc(C)c(NC(=O)NC(=O)c2ccc(F)cc2)c(C)n1`, for which the AC50 result was “inactive”. As to `Cc1cc(C(C)(C)C)cc(CNC2CCCCC2)c1O`, the activity, negative = inhibition is -20.7% [at 11.4 µM]. For `COc1ccc(OCCNS(=O)(=O)c2ccc3oc4ccccc4c3c2)cc1`, the concentration at half-maximal activity (AC50) was 7.08 µM (active). On to `O=C(O)c1ccccc1C(=O)Nc1cc2c(cc1Br)-c1ccccc1C2=O`, for which the activity, negative = inhibition is -24.8% [at 11.4 µM].

As to `O=C(c1ccncc1)N1CCC2(CC1)CCN(c1ncccn1)CC2`, the AC50 result is “inactive”. For `COc1cc(C(=O)Oc2ccccc2/C=N/NC(=O)c2ccc(C)cc2)cc(OC)c1OC`, the AC50 result is “inactive”.

In the case of `Cn1c(=O)c(-c2ccc(Cl)cc2)nc2cncnc21`, the AC50 result was “inactive”. Still for that read-out and setting: the same measure for `O=C(Nc1ccc2c(c1)OCCO2)c1cc2sccc2n1Cc1ccc(F)cc1`: 5.01 µM (active); for `COc1ccc(/C=N/NC(N)=S)cc1OC(=O)c1cccc2ccccc12`: 2.24 µM (active); for `O=C(CSc1nc2ccccc2s1)N1c2ccccc2Sc2ccc(C(F)(F)F)cc21`: 6.31 µM (active). Regarding `O=C(CSCc1ccccc1)Nc1ccc(S(=O)(=O)N2CCOCC2)cc1`, the activity, negative = inhibition is -15.3% [at 11.4 µM]. In the case of `C[C@@H](C[N+](C)(C)C)OC(N)=O`, the AC50 result is “inactive”. Take `O=C(O)[C@@H]1[C@@H]2C[C@H]([C@@H](Br)[C@H]2N2C(=O)CCC2=O)[C@@H]1C(=O)O`: the activity, negative = inhibition was 2.42% [at 11.4 µM]. For the compound `O=C(Nc1cnn(Cc2ccc(Cl)cc2)c1)c1ccc([N+](=O)[O-])cc1`, the activity, negative = inhibition was -0.424% [at 2.29 µM].

With `O=C(c1csnn1)N1CCC2(CCN(Cc3nccs3)CC2)CC1`, the AC50 result is “inactive”. Turning to `CC1Cc2ccccc2N1C(=O)CCN1C(=O)C2C3C=CC(C3)C2C1=O` (stereo not drawn), the concentration at half-maximal activity (AC50) was 1.41 µM (active).

Turning to `CCCCOc1ccc(CN2CCC(O)CC2)cc1`, the AC50 result is “inactive”. `CN(C)CCNC(=S)Nc1cccc(Cl)c1`: the AC50 result is “inactive”. On the same count and under the same terms, the same measure for `Cc1ccccc1-c1nccc(NCCN2CCOCC2)n1`: 25.1 µM (active); for `C=C(NC(=O)C(=C)NC(=O)c1csc(C2=N[C@@H]3c4csc(n4)[C@@H]4NC(=O)c5csc(n5)[C@@H]([C@](C)(O)[C@H](C)O)NC(=O)[C@@H]5CSC(=N5)/C(=C/C)NC(=O)[C@@H]([C@H](C)O)NC(=O)c5csc(n5)[C@]3(CC2)NC(=O)[C@@H](C)NC(=O)C(=C)NC(=O)[C@@H](C)NC(=O)[C@@H]([C@@H](C)CC)N[C@H]2C=Cc3c([C@H](C)O)cc(nc3[C@@H]2O)C(=O)O[C@H]4C)n1)C(N)=O`: “inactive”. Turning to `CCOc1cc(C2CC(=O)c3c(ccc4ccccc34)N2)ccc1O` (stereo not drawn), the concentration at half-maximal activity (AC50) was 10 µM (active). Take `CCc1nc(SCC(=O)NCCc2ccccc2)c2oc3ccccc3c2n1`: the concentration at half-maximal activity (AC50) was 3.55 µM (active). On the same count and under the same terms, the same measure for `COc1ccc2[nH]cc(CCNc3cc(-c4ccccc4OC)ncn3)c2c1`: 6.31 µM (active). Turning to `COc1ccc(CCNC(=O)CC(NS(=O)(=O)c2ccc(NC(C)=O)cc2)C(C)C)cc1OC` (stereo not drawn), the concentration at half-maximal activity (AC50) is 15.8 µM (active). With `C#CCCCO/N=C1/C[C@@H](O)[C@@H](O)[C@@H]2[C@@H]3C(=O)N([C@@H](C)c4ccccc4)C(=O)[C@H]3CC[C@H]12`, the AC50 is 3.98 µM (active).

As for `COc1ccc(-n2c(=O)cnc3cnc(N4CCOCC4)nc32)cc1`, the AC50 result was “inactive”. Consider `Cc1nc2nc[nH]n2c(=O)c1NC(=O)CC12CC3CC(CC(C3)C1)C2`, for which the AC50 result was “inactive”. Same read-out and setting: the same measure for `N[C@@H](CSS(=O)(=O)O)C(=O)O`: “inactive”. For the compound `CC(C)(C)N1C(=O)[C@H]2[C@H]3[C@H](O)[C@H](O)C/C(=N/NC(=O)OCc4ccccc4)[C@H]3CC[C@@H]2C1=O`, the activity, negative = inhibition is -22.6% [at 11.4 µM]. Same read-out and setting: the same measure for `N=c1ccn2c(n1)O[C@H]1[C@@H](OP(=O)(O)O)[C@H](CO)O[C@H]12`: -6.24% [at 11.4 µM].

Regarding `CN(C)c1ccc2nc3c(C(=O)O)cc(=O)c(O)c-3oc2c1`, the activity, negative = inhibition was -10.3% [at 11.4 µM]. Take `Cn1c(Cc2cccc3ccccc23)nnc1SCC(=O)N1CCN(c2ccccc2)CC1`: the AC50 was 1.58 µM (active). On to `FC(F)(F)c1ccccc1-c1cc(NCCN2CCOCC2)ncn1`, for which the AC50 entry is “inactive”.

For the compound `COc1ccc(/C=C/C(=O)NCc2cn(C)nc2C)cc1COc1ccc(Br)cc1`, the concentration at half-maximal activity (AC50) was 3.16 µM (active). Still for that read-out and setting: the entry for `CC(C)N(CCNC(=O)C1CCC(=O)N1Cc1ccc(F)cc1)Cc1ccccc1` (stereo not drawn) is “inactive”. As for `O=C(Nc1ccc2ncccc2c1)Nc1ccc2ncccc2c1`, the activity, negative = inhibition is -24.8% [at 11.4 µM]. For the compound `O=C(NC(NC(=S)Nc1cc(Cl)ccc1Cl)C(Cl)(Cl)Cl)c1ccco1` (stereo not drawn), the AC50 was 6.31 µM (active). `CCCCOc1ccc(CC(=O)NO)cc1`: the AC50 result is “inactive”.

Consider `CC(C)(C)n1nc(-c2ccc(Cl)cc2)c2c(N)ncnc21`, for which the AC50 entry is “inactive”. The same measure, in the same setting: the same measure for `Cn1cc(C(=O)c2ccc(Cl)cc2Cl)cc1C(=O)O`: “inactive”; for `Cn1cccc1C(=O)N1CCC2(CC1)CN(C(=O)Nc1ccccc1)C2`: “inactive”; for `CN(C)CCOC(=O)C1(c2ccccc2)CCOCC1`: “inactive”. The same measure, in the same setting: the figure for `COc1ccc(-c2cc(C(F)(F)F)nc(NC3CCCC3)n2)cc1OC` is 25.1 µM (active).

`O=C(C1CCN(S(=O)(=O)c2cccc3nsnc23)CC1)N1CCN(c2ccccc2F)CC1`: the AC50 entry is “inactive”.

As a reminder, the AC50 is the midpoint of the concentration-response curve, whichever way the signal moves.

The record behind these values is PubChem BioAssay AID1851 (National Center for Advancing Translational Sciences (NCATS), 2009).
